# In PubChem BioAssay AID1220 (Sanford-Burnham Center for Chemical Genomics, 2008):
# Among all 190,000 compounds or so, about 1,300 (0.68%) were called active. Cut-off read from the data, not from the text of the source: active = inhibition above about 50%; inactive = the rest. Many of the other results were omitted from the sample, so actives are more common in it than they were.
# Target: Mannose-6-phosphate isomerase (Homo sapiens) (UniProt P34949)
# Assay: human PMI inhibitors, high substrate, primary screen, biochemical, fluorescence intensity, high mannose 6-phosphate (AID 1220)
# Conditions: recombinant PMI enzyme, coupled fluorescence intensity; at 20 µM; hits give high values
# Sequence of Mannose-6-phosphate isomerase (Homo sapiens) (P34949 whole entry, looked up): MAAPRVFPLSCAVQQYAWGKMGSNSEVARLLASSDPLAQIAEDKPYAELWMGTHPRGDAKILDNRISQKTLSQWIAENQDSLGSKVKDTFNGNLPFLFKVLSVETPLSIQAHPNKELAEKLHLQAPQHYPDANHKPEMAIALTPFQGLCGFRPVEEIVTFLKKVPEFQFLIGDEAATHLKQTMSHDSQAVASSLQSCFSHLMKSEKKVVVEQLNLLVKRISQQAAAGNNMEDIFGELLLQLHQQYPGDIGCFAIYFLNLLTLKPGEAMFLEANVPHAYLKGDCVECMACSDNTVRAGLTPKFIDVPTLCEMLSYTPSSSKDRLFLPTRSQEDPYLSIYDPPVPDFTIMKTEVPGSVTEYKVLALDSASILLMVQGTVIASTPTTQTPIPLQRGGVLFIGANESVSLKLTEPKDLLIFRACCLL
row,SMILES,inhibition
1,CN(CP(=O)(O)CCc1ccccc1)S(C)(=O)=O,3.2% (inactive)
2,Nc1ccc2c(c1)C/C(=C/c1ccco1)C2=O,-39.6% (inactive)
3,CCCCn1c(NS(=O)(=O)c2ccc(C)cc2)c(S(=O)(=O)c2ccccc2)c2nc3ccccc3nc21,54.9% (active)
4,CC(=O)Nc1ccc(N(C(=O)CNC(=O)c2ccco2)C(C(=O)NCC2CCCO2)c2ccccc2)cc1 (stereo not drawn),-1.6% (inactive)
5,O=C(c1cc(-c2ccco2)on1)N1CCN(c2ccccc2)CC1,53.3% (active)
6,CCCC(=O)c1cc(F)c(N2CCN(S(=O)(=O)c3ccccc3)CC2)cc1C,14.8% (inactive)
7,N#CC1=C2SCN(c3ccc(F)cc3)CN2C(=O)CC1c1cccc(F)c1 (stereo not drawn),14.8% (inactive)
8,O=C(CCn1c(=O)sc2ccccc21)NCc1cccs1,-0.4% (inactive)
9,CCOC(=O)Cc1csc(SCC(=O)NC2CCCC(C)C2C)n1 (stereo not drawn),-3.7% (inactive)
10,O=[N+]([O-])c1ccc(COc2cccc(CNc3ccc(Br)cc3)c2)cc1,19.9% (inactive)
11,COc1cc(NC(=O)C2CCCCC2)c2ncccc2c1,4.2% (inactive)
12,O=C(COC(=O)c1nc(Cl)ccc1Cl)Nc1ccc2c(c1)OCO2,8.3% (inactive)
13,CCN1C(=O)/C(=C/C=C2/SCCN2C)SC1=S,27.6% (inactive)
14,COc1ccc(-n2ccnc2SCC(=O)NCc2ccco2)c(OC)c1,5.5% (inactive)
15,O=C(Nc1ccccc1)C1=C[C@@H](c2ccc(C(F)(F)F)cc2)C[C@@H](OCc2ccc(CO)cc2)O1,18% (inactive)
16,O=C(COC(=O)c1cc(S(=O)(=O)N2CCOCC2)cs1)c1ccccc1,11.5% (inactive)
17,Fc1ccc(CNC(=S)Nc2ccc(OC(F)F)cc2)cc1,5.2% (inactive)
18,CCN(CCO)C1CC(=O)N(c2ccccc2C)C1=O (stereo not drawn),-11.3% (inactive)
19,Oc1ccc(CCC2CCCCN2Cc2nc(C3CC3)no2)cc1 (stereo not drawn),5.5% (inactive)
20,COc1ccc(N=Cc2sc(O)c3ccccc23)cc1,8.8% (inactive)
21,O=C(Nc1ccc(N2CCOCC2)cc1)c1ccccc1SCC(=O)N1CCCC1,4.1% (inactive)
22,COc1ccc2c(c1)C1=NN(/C(C)=C/C(C)=O)C(c3cccc(F)c3)C1CC2 (stereo not drawn),44.9% (inactive)
23,O=S(=O)(Nc1ccc(N2CCOCC2)cc1)c1ccc(Cl)s1,-4.9% (inactive)
24,CC(=O)c1cn(CC(=O)Nc2ccc(C)cc2C)c2ccccc12,-0.4% (inactive)
25,Cn1cc(S(=O)(=O)CC(=O)Nc2ccc3c(c2)OCO3)c2ccccc21,25.7% (inactive)

row,SMILES,inhibition
1,Cc1ccc2cccc(OCC(=O)c3cc(C)n(Cc4ccco4)c3C)c2n1,20.9% (inactive)
2,Nc1ccc(N2CCCCC2)c2nonc12,68.3% (active)
3,O=c1cc(CN2CCN(c3ccccn3)CC2)nc2sccn12,9.8% (inactive)
4,CCOC(=O)/C(C#N)=C1/C=CN(Cc2ccccc2)C=N1,1.1% (inactive)
5,CCCC(CCC(=O)Nc1cc([N+](=O)[O-])ccc1O)C(=O)O (stereo not drawn),11% (inactive)
6,Nc1nn2c(-c3ccccc3)cc(=O)[nH]c2c1N=Nc1ccc(Br)cc1,12.3% (inactive)
7,CC(C)Cn1c(N)c(C(=O)NCC2CCCO2)c2nc3ccccc3nc21 (stereo not drawn),59.5% (active)
8,O=C(COc1cccc2c1CCN(Cc1ccc(Cl)cc1)C2=O)N1CCOCC1,-2.4% (inactive)
9,CCOc1ccccc1N1CC(C(=O)Nc2ccc3c(c2)OCCO3)CC1=O (stereo not drawn),1.4% (inactive)
10,CC(C)C1=CC(=NS(=O)(=O)c2cccc([N+](=O)[O-])c2)C=C(C(C)C)C1=O,59.4% (active)
11,CN1C(=S)SC(N(O)C(=O)Nc2ccc(Cl)c(Cl)c2)C1(C)C (stereo not drawn),12.6% (inactive)
12,O=S(=O)(NCc1ccc(F)cc1)c1cccc(S(=O)(=O)N2CCOCC2)c1,-0.5% (inactive)
13,CCN1C2=C(C(=O)CCC2)C(c2ccc(O)cc2)C2=C1CCCC2=O,-9.2% (inactive)
14,CCOc1cc(N2CCOCC2)c(OCC)cc1NC(=O)CN1CCCC(C)C1 (stereo not drawn),30.5% (inactive)
15,COc1ccc(N/C=C\C(=O)c2ccc(C)cc2)cc1OC,18.6% (inactive)
16,COc1ccc(-c2nn3c(-c4ccc(F)cc4)nnc3s2)cc1,-6.8% (inactive)
17,O=C(CCN1CCN(S(=O)(=O)c2ccc(Br)cc2)CC1)Nc1ccccc1F,-6.1% (inactive)
18,Oc1ccccc1N=Cc1sc2ccccc2c1Cl,56.6% (active)
19,Cc1nc(N2CCN(S(=O)(=O)c3cccc4nonc34)CC2)c2c3c(sc2n1)CCCC3,14.8% (inactive)
20,C=CCc1cccc(/C=N/NC(=O)CNc2ccccc2)c1O,-4.5% (inactive)
21,CCNc1ccc(C(=O)OCC)cc1NC(=O)c1cccc(S(=O)(=O)N(C)c2ccccc2)c1,50.1% (active)
22,CC1=CC(C)(C)N(C(=O)CCl)c2cc(C)ccc21,-1.9% (inactive)
23,Cc1ccc(C=Nc2cccnc2N)cc1,63.2% (active)
24,O=C(Nc1ccc2nc(-c3ccccn3)c(-c3ccccn3)nc2c1)N1CCOCC1,62.6% (active)
25,CSc1ccc(C2C(C#N)=C(N)N(c3ccccc3)C3=C2C(=O)CCC3)cc1 (stereo not drawn),29.9% (inactive)

row,SMILES,inhibition
1,CCOC(=O)c1c(C)[nH]c2ccc(O)cc12,6% (inactive)
2,CC(=O)N(C(C)=O)n1c(/C=C/c2cccc([N+](=O)[O-])c2)nc2ccccc2c1=O,15.3% (inactive)
3,O=C(C1CCCCN1S(=O)(=O)c1ccccc1)N1CCN(C(c2ccccc2)c2ccccc2)CC1 (stereo not drawn),9.8% (inactive)
4,CC(=O)N1CCN(CC(=O)Nc2cc(S(=O)(=O)N3CCOCC3)ccc2C)CC1,2% (inactive)
5,CCN(CC)c1ccc(C=Nc2ccc(C)cc2)c(O)c1,57% (active)
6,CCOC(=O)COn1c(=O)c(=O)n(O)c2ccccc21,24.9% (inactive)
7,O=[N+]([O-])c1cccc(C2Nc3cccc4cccc(c34)N2)c1,-12.5% (inactive)
8,Cc1cc(NC(=O)CN2CCN(S(=O)(=O)c3ccc(Cl)cc3)CC2)no1,2.2% (inactive)
9,O=C(CCOc1ccccc1)Nc1cccc([N+](=O)[O-])c1,-0.7% (inactive)
10,O=C1CCCC(O)=C1C1C2=C(CCCC2=O)Oc2ccccc21 (stereo not drawn),6.5% (inactive)
11,Cc1ccc(NC(=S)Nc2ccc3nc(-c4ccccn4)c(-c4ccccn4)nc3c2)cc1C,63.1% (active)
12,COc1cc(/C=N/N2CCOCC2)ccc1OCc1ccccc1,-7.2% (inactive)
13,Cc1ccc(CN2CCN(Cc3cnc(C)[nH]3)CC2CCO)cc1 (stereo not drawn),2% (inactive)
14,CCCCCCOC1(c2ccccc2)OC(=O)c2ccccc21 (stereo not drawn),11.5% (inactive)
15,Cc1ccc(N2C(=O)/C(=C\c3ccco3)SC2=S)cc1,39.7% (inactive)
16,CCOc1ccc(N(C(=O)C2CCCO2)C2C=CS(=O)(=O)C2)cc1 (stereo not drawn),-4.8% (inactive)
17,O=C(Nc1cccc(NC(=O)c2cccs2)c1)c1cccnc1,50.8% (active)
18,CN(C)/C=N/C1=C(C#N)C(c2cccs2)c2ccc3ccccc3c2O1 (stereo not drawn),55.2% (active)
19,CCOC(=O)c1nn(-c2ccc(F)cc2)c(C)c1C(C)=O,-0.1% (inactive)
20,CC1(C)CC(NCCN2CCN(C3=CC(=C(C#N)C#N)CC(C)(C)C3)CC2)=CC(=C(C#N)C#N)C1,12.4% (inactive)
21,O=[N+]([O-])c1cc(CN2CCOCC2)c2cccnc2c1O,40.5% (inactive)
22,CCc1cccc(NC(=O)c2snc3c(=O)[nH]cnc23)c1,7.2% (inactive)
23,O=C(Oc1c(CN2CCOCC2)cc(Cl)c2cccnc12)c1ccccc1F,51.4% (active)
24,O=C(NCc1cccnc1)Nc1cccc(F)c1,-2.6% (inactive)
25,Cc1ccccc1N=Cc1cc2c(cc1O)OC(N)=C(C#N)C2c1ccccc1 (stereo not drawn),55% (active)

row,SMILES,inhibition
1,CC(C)c1ccc(S(=O)(=O)/N=C2/C=CC(=O)c3ccccc32)cc1,44.1% (inactive)
2,CN1C(=O)/C(=C/C=C2\SCCN2C)SC1=S,29.3% (inactive)
3,O=C(CCNC(=O)c1ccccc1)Oc1ccc([N+](=O)[O-])cc1,-10.4% (inactive)
4,O=C(/C=C/c1ccccc1Cl)NCc1ccccc1,7.8% (inactive)
5,CC1(C)CC(=O)CC(C2(O)C(=O)N(Cc3ccccc3)c3ccccc32)O1 (stereo not drawn),0.6% (inactive)
6,Cn1cc(/C=N\O)nc2c(=O)n(-c3ccccc3)c(=O)nc1-2,56.5% (active)
7,O=C(NO)c1cc(OCC(F)(F)F)ccc1OCC(F)(F)F,-2.8% (inactive)
8,O=C(Oc1c(CN2CCOCC2)cc(Cl)c2cccnc12)c1ccccc1,56.3% (active)
9,COc1ccc(CC(=O)Nc2cccc(SC)c2)cc1,1.7% (inactive)
10,COC(=O)C1=C(C)NC(=O)/C1=C\c1cc(C)n(-c2ccccc2F)c1C,-51.3% (inactive)
11,O=c1[nH]c(Cc2ccccn2)nc2scc(-c3ccccc3Cl)c12,-108% (inactive)
12,COc1cc(C2CC(=O)NC3=C2C(=O)CC(C)(C)C3)cc(OC)c1O (stereo not drawn),54.4% (active)
13,Nc1ccccc1C(=O)N=Nc1[nH]c(N)c2ccccc12,9.9% (inactive)
14,O=C(C1CCN(S(=O)(=O)N2CCC3(CC2)OCCO3)CC1)N1CCCCC1,11% (inactive)
15,Cn1c(=O)c(-c2ccccc2)nc2ccccc21,4.9% (inactive)
16,COc1cc(/C=C(\C#N)c2nc3ccccc3[nH]2)cc(Br)c1OCc1ccccc1,-16.7% (inactive)
17,O=c1cc(N2CCCCCC2)[nH]c(=O)n1-c1ccccc1Cl,-6.5% (inactive)
18,Cc1cccc(N=C2NN=C(c3c(C)[nH]c4ccccc34)CS2)c1,-7% (inactive)
19,CCCCCCn1c(=O)[nH]c2nc3cc(N)c(C)cc3nc2c1=O,49.7% (inactive)
20,C=CCn1c(SCC(=O)Nc2cccc3ccccc23)nc(O)c(CC)c1=O,-3.4% (inactive)
21,C/C(=N\Nc1ccccn1)c1ccc(C(C)C)cc1,11.6% (inactive)
22,CC(C)(C)CNc1cc(N2CCOCC2)ccc1[N+](=O)[O-],16.1% (inactive)
23,CCn1c(SCC(=O)N2CCN(S(=O)(=O)c3ccccc3)CC2)nnc1-c1cccs1,-3.1% (inactive)
